This is an account of results in PubChem BioAssay (NCI).

The structures appear in SMILES notation. The panel holds about 79,000 compounds, 15% with a hit somewhere; the sample as a whole holds those more often. A number with no mark means an inactive call. Calls of active or inactive are those of the source. Cut-off read from the data, not from the text of the source: active = growth inhibition above about 70%; inactive = the rest.

The nature of experiment [1]: NCI Yeast Anticancer Drug Screen. Data for the rad50 strain (AID 155).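 Note: 0% = growth of vehicle-only cultures of the same strain.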 Conditions: S. cerevisiae rad50 strain growth inhibition; at 50.0 µM; active compounds read high. An outline of the steps:
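Cells are treated with compound, grown, and their growth is then scored against vehicle-only cultures of the same repair-deficient yeast strain.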

Experiment [2] in a line: NCI Yeast Anticancer Drug Screen. Data for the mec2-1 strain (AID 157). The note with it: S. cerevisiae mec2-1 strain, at 50.0 µM, active compounds read high. The method, boiled down: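 Readout is yeast growth inhibition, normalised to vehicle-treated controls, in the mec2-1 strain exposed to compound.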
The nature of experiment [3]: NCI Yeast Anticancer Drug Screen. Data for the sgs1 mgt1 strain (AID 161).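 Note: 0% = growth of cultures given vehicle only.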 Conditions: S. cerevisiae sgs1 mgt1 strain, at 50.0 µM, active compounds read high. An outline of the steps: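 Yeast cells carrying a defined DNA-repair defect were exposed to test compounds. Growth inhibition was measured relative to vehicle-treated controls.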
The nature of experiment [4]: NCI Yeast Anticancer Drug Screen. Data for the cln2 rad14 strain (AID 165).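 Note: 0% = growth equal to vehicle treated cultures.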 The note with it: S. cerevisiae cln2 rad14 strain, at 50.0 µM, active compounds read high. An outline of the steps: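 Relative to vehicle controls, growth inhibition of compound-treated cln2 rad14 yeast was recorded.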
A short description of experiment [5]: NCI Yeast Anticancer Drug Screen. Data for the bub3 strain (AID 167). Conditions: S. cerevisiae bub3 mutant strain, at 50.0 µM, active compounds read high. The method, boiled down: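 Part of a panel of yeast mutants defective in DNA damage repair or cell cycle regulation. Each strain is grown with compound, and inhibition is calculated relative to solvent-treated cultures.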

Experiment [6] in a line: NCI Yeast Anticancer Drug Screen. Data for the mlh1 rad18 strain (AID 175). The note with it: S. cerevisiae mlh1 rad18 strain growth inhibition; at 50.0 µM; active compounds read high. The method, boiled down:
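Test agents were incubated with a yeast strain of defined genotype (DNA damage repair defect). Inhibition of growth was derived by comparison with vehicle-exposed cultures.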

For the molecule `O=C1CCN2CCC(=O)c3c(Cl)ccc1c32`, the growth inhibition in experiment [1] is 8.05%; in experiment [2], 13.3%; in experiment [3], 8.5%; in experiment [4], 13.8%; in experiment [5], 14.1%; in experiment [6] it was 16.9%.
Regarding `OCC1NCCC(O)C1OC1OC(CO)C(O)C(O)C1O` (stereo unspecified), the growth inhibition was 5.25% in experiment [1]; -22.1% in experiment [2]; -0.65% in experiment [3]; -2.75% in experiment [4]; -5.7% in experiment [5]; -18.6% in experiment [6].
With `Nc1cc2c3c(cccc3c1)NC2=O`, the growth inhibition in experiment [1] was 47.5%; in experiment [2], 14.4%; in experiment [3], 17.9%; in experiment [4], 11%; in experiment [5], -1.5%; in experiment [6], -12.9%.
On to `O=C(O)CC(C(=O)O)C1c2ccccc2-c2ccccc21` (stereo unspecified), for which the growth inhibition in experiment [1] was -0.1%; in experiment [2], -27.2%; in experiment [3], -40.4%; in experiment [4], -17.2%; in experiment [5] it was -49.2%; in experiment [6], 3.6%.
`O=C(CC(C(=O)c1cccs1)c1ccsc1)c1ccsc1` (stereo unspecified): the growth inhibition in experiment [1] was -14%; in experiment [2], -50.2%; in experiment [3], -4.4%; in experiment [4], 7.55%; in experiment [5] it was 25.2%; in experiment [6] it was -25.6%.
`CC(Cc1ccccc1)NC(=O)C1CC2CCCCN2C1C` (stereo unspecified): the growth inhibition is 4.95% in experiment [1]; 20.4% in experiment [2]; 57.2% in experiment [3]; 45.9% in experiment [4]; 45.5% in experiment [5]; 48.6% in experiment [6].
As for `COC(=O)Cc1c(-c2[nH]c3ccccc3c2CC(=O)OC)[nH]c2ccccc12`, the growth inhibition is 13.9% in experiment [1]; 7.45% in experiment [2]; 6% in experiment [3]; -17.4% in experiment [4]; 3.85% in experiment [5]; -20.8% in experiment [6].
On to `COc1ccc2[nH]c3c(c2c1)[C@H](c1ccccc1)C[C@@H]1C(=O)N(c2ccccc2)C(=O)[C@H]31`, for which the growth inhibition in experiment [1] is -5.25%; in experiment [2], -6.65%; in experiment [3], 1.75%; in experiment [4], 0.65%; in experiment [5] it was -8.9%; in experiment [6], -7.95%.
Consider `OC(CNC1CC2CCC1C2)COc1cccc2ccccc12` (stereo unspecified), for which the growth inhibition was 68.4% in experiment [1]; 42.9% in experiment [2]; 76.5% (active) in experiment [3]; 52.4% in experiment [4]; 51% in experiment [5]; 82.4% (active) in experiment [6].
`CCOC(=O)C(=[N+]=[N-])C(=O)c1ccc(OS(C)(=O)=O)c(OS(C)(=O)=O)c1`: the growth inhibition was 7.8% in experiment [1]; -1.05% in experiment [2]; 13% in experiment [3]; 22.3% in experiment [4]; -0.2% in experiment [5]; 11.9% in experiment [6].
Turning to `CCCCCCCCCCCCCCCCCCCCCCCCCCCC`, the growth inhibition in experiment [1] was -8.5%; in experiment [2], -10.1%; in experiment [3], -16%; in experiment [4], -21.2%; in experiment [5], -4.55%; in experiment [6], -22.9%.
Take `O=CNc1ccc(-c2ccc(NC=O)cc2)cc1`: the growth inhibition in experiment [1] is 27.6%; in experiment [2], 4.5%; in experiment [3] it was 7.75%; in experiment [4], 13.1%; in experiment [5], -12.8%; in experiment [6] it was -6.4%.
Consider `O=C(CO)CC(=O)CCC(=O)Nc1cccc([N+](=O)[O-])c1`, for which the growth inhibition in experiment [1] is -4.7%; in experiment [2] it was 21.5%; in experiment [3] it was 0%; in experiment [4], 42.8%; in experiment [5] it was -12.3%; in experiment [6], -4.35%.
Turning to `O=C(Nc1ccc(C2=NCCN2)cc1)c1cncc(C(=O)Nc2ccc(C3=NCCN3)cc2)c1`, the growth inhibition is 5.2% in experiment [1]; 22.6% in experiment [2]; 16.4% in experiment [3]; 50% in experiment [4]; 8.95% in experiment [5]; 45.6% in experiment [6].
With `COC(=O)C1c2ccccc2CC(=O)N1NC(C)=O` (stereo unspecified), the growth inhibition in experiment [1] is 15.6%; in experiment [2] it was 1.65%; in experiment [3], -19.4%; in experiment [4], 9.65%; in experiment [5] it was 5.3%; in experiment [6] it was 10.4%.
Consider `CCCCC/C(C)=N\O`, for which the growth inhibition in experiment [1] was -19%; in experiment [2], 3.8%; in experiment [3] it was 3.35%; in experiment [4], -13.6%; in experiment [5], -7.15%; in experiment [6] it was 13.2%.
Consider `Cc1ccc(OCC(O)CN2CCN(c3ccc(C)cc3)CC2)cc1` (stereo unspecified), for which the growth inhibition was 26.6% in experiment [1]; -10.4% in experiment [2]; 36% in experiment [3]; -35.7% in experiment [4]; 4.55% in experiment [5]; 0.05% in experiment [6].
Take `CC(C)NC(N)=O`: the growth inhibition in experiment [1] is 29.8%; in experiment [2] it was 16%; in experiment [3], 26.4%; in experiment [4], 19.1%; in experiment [5], 2.35%; in experiment [6], 16.4%.
For the molecule `Cc1c2oc3c(C)ccc(C(=O)NCc4cccnc4)c3nc-2c(C(=O)NCc2cccnc2)c(N)c1=O`, the growth inhibition in experiment [1] is 42.6%; in experiment [2] it was -0.85%; in experiment [3] it was -6.85%; in experiment [4], 7.55%; in experiment [5], 2.6%; in experiment [6], 13.1%.
Turning to `O=C(c1ccccc1)N1C(c2ccccc2)C1(c1ccccc1)C1(c2ccccc2)SCCCS1` (stereo unspecified), the growth inhibition in experiment [1] was -17.6%; in experiment [2], 14.7%; in experiment [3], -13.4%; in experiment [4] it was -61.6%; in experiment [5], -0.1%; in experiment [6] it was -1.25%.
Consider `CCCNc1nc2c(c(=O)n(C)c(=O)n2C)n1C`, for which the growth inhibition in experiment [1] is -11.2%; in experiment [2], 0.1%; in experiment [3] it was 13.7%; in experiment [4] it was -29.7%; in experiment [5] it was 23.1%; in experiment [6] it was 7.9%.
